This is an account of results in PubChem BioAssay (Tox21).

Inconclusive results are not listed. Activity calls are given as the source filed them. Unless noted, calls come from the whole dose curve.

A short description of test [1]: Nuclear factor erythroid 2-related factor 2/antioxidant responsive element (Nrf2/ARE) small molecule agonists: luciferase reporter gene qHTS assay in human keratinocytes (AID 1919969). Note: nearly all actives have a fitted effect of over 35% in size. Note: potency is the fitted concentration of half-maximal effect.
The target of test [2] is Gonadotropin-releasing hormone receptor (Homo sapiens) (UniProt P30968). Briefly: Human gonadotropin-releasing hormone receptor (GnRHR) small molecule agonists, calcium flux assay in GnRHR-HEK293 cells (AID 1920063). Note: nearly all actives have a fitted effect of over 35% in size. Note: potency is the fitted concentration of half-maximal effect. A digest of the protocol: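 Fluorescence kinetics (480 nm excitation, 540 nm emission; 3 min, 1 s steps) report calcium mobilisation in human GnRHR-HEK293 cells in agonist mode. Dye incubation: 1 h, 37 C.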
Gonadotropin-releasing hormone receptor (Homo sapiens), sequence (P30968 whole entry, looked up): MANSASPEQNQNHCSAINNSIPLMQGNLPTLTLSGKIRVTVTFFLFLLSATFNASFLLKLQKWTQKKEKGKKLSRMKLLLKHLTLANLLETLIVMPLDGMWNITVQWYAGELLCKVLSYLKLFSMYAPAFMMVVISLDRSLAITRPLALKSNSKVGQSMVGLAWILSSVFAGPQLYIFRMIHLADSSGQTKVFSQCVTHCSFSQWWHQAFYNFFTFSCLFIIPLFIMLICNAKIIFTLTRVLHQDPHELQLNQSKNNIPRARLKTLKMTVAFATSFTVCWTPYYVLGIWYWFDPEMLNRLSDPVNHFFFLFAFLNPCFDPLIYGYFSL
Background: Calcium assays in cells follow changes in intracellular calcium, usually with a dye or a luminescent sensor.

Test [3] concerns the target KiSS-1 receptor (Homo sapiens) (UniProt Q969F8). Put plainly: Human kisspeptin (KISS1R) small molecule agonists, calcium flux assay in KISS1R-HEK293 cells (AID 1920064; active = well fitted activation curve with a large enough effect in the repeat runs). A digest of the protocol: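 Measures KISS1R agonism through calcium-sensitive dye fluorescence in stably transfected HEK293 cells, read for 3 min after pin-tool compound delivery; 15-point titrations in triplicate.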

Test [4] in a line: G protein-coupled receptor (GPCR) small molecule agonists, calcium flux assay: HEK293 wild type cell line counter screen (AID 1920065). A digest of the protocol:
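Readout: fluorescence at 480 nm excitation/540 nm emission, sampled at 1 s intervals for 3 min. Cells had been cultured 18 h, then dye-loaded 1 h at 37 C before compound or ATP addition.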

Test [5] in a line: p53 small molecule agonists, cell-based qHTS assay with human liver microsomes: qHTS cell viability counter screen (AID 1963579). Note: nearly all actives have a fitted effect of over 45% in size. A digest of the protocol: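 p53RE-bla cells (4,000/well) were pre-incubated 5 h at 37 C, then given compounds in DMSO plus human liver microsomes (0.5 mg/mL final) and NADPH (0.5 mg/mL final) for 16 h at 37 C. Viability was read by CellTiter-Glo luminescence.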
In general terms: Quantitative high-throughput screening tests each substance at several concentrations.

Test [6] in a line: p53 small molecule agonists, cell-based qHTS assay with rat liver microsomes: qHTS cell viability counter screen (AID 1963580). Note: nearly all actives have a fitted effect of over 45% in size. A digest of the protocol:
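Intracellular ATP, by CellTiter-Glo luminescence, defines viability. HCT-116 p53RE-bla cells, 4,000 per well, were compound-treated in the presence of rat liver microsomes and NADPH for 16 h at 37 C.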

Test [7] in a line: p53 small molecule agonists, cell-based qHTS assay: qHTS cell viability counter screen (AID 1963581). Note: nearly all actives have a fitted effect of over 45% in size. Summed up: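 In the same plates used for the p53 bla reporter, HCT-116 cells given compounds for 16 h at 37 C received CellTiter-Glo; luminescence was recorded 30 min later at room temperature.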
Test [8] concerns the target 5-hydroxytryptamine receptor 2A (Homo sapiens) (UniProt P28223). Put plainly: 5-hydroxytryptamine receptor 2A (HTR2A) small molecule antagonists, cell-based qHTS assay (AID 1963586). Note: nearly all actives have a fitted effect of over 45% in size. Summed up: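 Antagonist-mode intracellular calcium assay: DOI (4 nM) added after 5 min compound pre-incubation at room temperature to dye-loaded HTR2A-CHO cells. Fluorescence followed for 3 min, sampled every second.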

The target is the same in test [9]. Briefly: 5-hydroxytryptamine receptor 2A (HTR2A) small molecule agonists, cell-based qHTS assay (AID 1963587). Note: nearly all actives have a fitted effect of over 30% in size. Note: potency is the fitted concentration of half-maximal effect. Summed up:
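Kinetic calcium-flux fluorescence (2 min, 1 sec intervals) after compound addition in agonist mode. HTR2A-CHO cells were cultured 18 h, then dye-loaded 1 h at 37 C.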

Test [10] addresses Muscarinic acetylcholine receptor M1 (Homo sapiens) (UniProt P11229). Briefly: Cholinergic receptor muscarinic 1 (CHRM1) small molecule antagonists, cell-based qHTS assay (AID 1963588). Note: nearly all actives have a fitted effect of over 40% in size. Summed up: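 CHRM1-CHO calcium-flux assay, antagonist mode. Cells were seeded 18 h, dye-loaded 1 h at 37 C and given compound for 5 min at RT, then acetylcholine was added at 50nM. FDSS fluorescence was read 3 min; 15 concentrations, three runs.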

Test [11] has the same target. Briefly: Cholinergic receptor muscarinic 1 (CHRM1) small molecule agonists, cell-based qHTS assay (AID 1963589). Note: nearly all actives have a fitted effect of over 35% in size. Summed up: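 Each compound was tested at 15 concentrations across three independent runs on dye-loaded CHO cells stably expressing human CHRM1, reading intracellular calcium fluorescence kinetically at 1 sec intervals.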
The target of test [12] is Beta-2 adrenergic receptor (Homo sapiens) (UniProt P07550). Briefly: Adrenergic beta2 receptor (ADRB2) small molecule antagonists, cell-based qHTS assay (AID 1963592). Note: series mostly up to about 92 µM; nearly all actives have a fitted effect of over 50% in size. A digest of the protocol:
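Cells (CHO, stable ADRB2 overexpression) incubated 18-20hr at 37C; compounds added from DMSO; agonist mix (1nM isoproterenol, 100uM IBMX, 25uM Ro-20-1724) added; 0.5hr RT; d2-cAMP and anti-cAMP-cryptate added; 1hr RT; 665/615 nm read.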

Test [13] has as its target D(2) dopamine receptor (Homo sapiens) (UniProt P14416). Put plainly: Dopamine D2 receptor (DRD2) small molecule agonists, cell-based qHTS assay (AID 1963594). Note: nearly all actives have a fitted effect of over 35% in size. A digest of the protocol:
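cAMP accumulation in DRD2-HEK293 cells measured by HTRF after 1 h detection; compounds added 10 min before NKH477 (200nM […]) forskolin-analogue stimulation, 30 min at room temperature, with Ro20-1724 present at 0.1 mM final.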

The target is the same in test [14]. Put plainly: Dopamine D2 receptor (DRD2) small molecule antagonists, cell-based qHTS assay (AID 1963595; active = well fitted inhibition curve with a large enough effect in the signal ratio in the repeat runs, with a control signal flat; the % refers to the signal ratio). A digest of the protocol:
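HEK293 cells stably expressing DRD2, preincubated with 0.1 mM Ro20-1724 and compounds 10 min, were stimulated with 200 nM NKH477 plus 12 nM quinpirole for 30 min at room temperature; cAMP measured by HTRF (665/620 nm).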

Test [15] in a line: cAMP Responsive Elements (CRE) small molecule agonists, cell-based qHTS assay (AID 1963590). Note: potency is the fitted concentration of half-maximal effect. A digest of the protocol:
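Cell line: CRE-bla HEK 293T; medium DMEM/10% dialyzed FBS/0.1 mM NEAA/1 mM pyruvate/25 mM HEPES; 3 h compound exposure; beta-lactamase FRET readout after 2 h substrate loading at RT.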

The nature of test [16]: cAMP Responsive Elements (CRE) small molecule antagonists, cell-based qHTS assay (AID 1963591; active = well fitted inhibition curve with a large enough effect in the signal ratio in the repeat runs, not every such curve was filed as active; the % refers to the signal ratio). Summed up: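 Inhibition of NKH477-driven (0.25 uM final) CRE-beta-lactamase signal in HEK293T cells, 3 h compound exposure at 37 °C, detected by FRET substrate fluorescence.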
Test [17] has as its target Beta-2 adrenergic receptor (Homo sapiens) (UniProt P07550). Put plainly: Adrenergic beta2 receptor (ADRB2) small molecule agonists, cell-based qHTS assay (AID 1963593).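 Note: CHO cells stably overexpressing human ADRB2.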 A digest of the protocol: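 CHO cells stably over-expressing ADRB2 were plated overnight at 37C, then dosed with compounds plus a stimulation mix containing 100uM IBMX and 25uM Ro-20-1724 for 0.5hr at room temperature. cAMP was measured by HTRF competition, 1hr.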

A short description of test [18]: p53 small molecule agonists, cell-based qHTS assay with rat liver microsomes (AID 1963578). A digest of the protocol:
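p53RE-bla cells were exposed to compounds together with rat liver microsomes (0.5 mg/mL final) and NADPH (0.5 mg/mL final) for 16 h at 37 C, then read by LiveBLAzer beta-lactamase fluorescence after 2 h at room temperature.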

Test [19] can be described thus: p53 small molecule agonists, cell-based qHTS assay (AID 1963582; active = well fitted activation curve with a large enough effect in the signal ratio in the repeat runs, not every such curve was filed as active; the % refers to the signal ratio). A digest of the protocol: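 Compounds are pin-transferred in DMSO onto p53RE-bla cells and incubated 16 h at 37 C. The B/G FRET beta-lactamase substrate is then applied for 2 h at RT and fluorescence recorded.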

Beta-2 adrenergic receptor (Homo sapiens), sequence (P07550 whole entry, looked up): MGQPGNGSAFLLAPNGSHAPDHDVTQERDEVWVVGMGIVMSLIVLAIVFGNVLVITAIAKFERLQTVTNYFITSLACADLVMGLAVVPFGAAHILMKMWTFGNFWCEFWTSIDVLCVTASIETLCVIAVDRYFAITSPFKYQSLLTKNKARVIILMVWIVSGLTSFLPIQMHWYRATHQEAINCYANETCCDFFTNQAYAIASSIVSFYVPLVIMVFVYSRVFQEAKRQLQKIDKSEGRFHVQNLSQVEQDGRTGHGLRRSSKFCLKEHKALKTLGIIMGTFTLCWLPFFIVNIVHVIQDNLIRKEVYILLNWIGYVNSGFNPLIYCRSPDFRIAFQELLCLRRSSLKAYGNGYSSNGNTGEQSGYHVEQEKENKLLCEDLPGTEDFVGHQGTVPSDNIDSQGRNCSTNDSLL
Muscarinic acetylcholine receptor M1 (Homo sapiens), sequence (P11229 whole entry, looked up): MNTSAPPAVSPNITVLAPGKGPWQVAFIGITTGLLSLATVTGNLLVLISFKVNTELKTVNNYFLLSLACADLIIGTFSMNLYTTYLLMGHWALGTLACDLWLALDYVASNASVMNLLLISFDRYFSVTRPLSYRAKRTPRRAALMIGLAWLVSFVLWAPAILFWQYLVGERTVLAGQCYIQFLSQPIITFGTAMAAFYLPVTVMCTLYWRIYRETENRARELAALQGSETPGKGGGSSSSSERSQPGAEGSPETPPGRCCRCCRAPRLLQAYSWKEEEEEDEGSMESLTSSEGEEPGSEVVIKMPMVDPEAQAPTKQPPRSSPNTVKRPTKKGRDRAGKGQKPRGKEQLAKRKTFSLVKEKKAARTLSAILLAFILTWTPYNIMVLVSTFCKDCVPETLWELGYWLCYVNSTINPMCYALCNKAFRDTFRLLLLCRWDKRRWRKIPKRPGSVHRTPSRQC
KiSS-1 receptor (Homo sapiens), sequence (Q969F8 whole entry, looked up): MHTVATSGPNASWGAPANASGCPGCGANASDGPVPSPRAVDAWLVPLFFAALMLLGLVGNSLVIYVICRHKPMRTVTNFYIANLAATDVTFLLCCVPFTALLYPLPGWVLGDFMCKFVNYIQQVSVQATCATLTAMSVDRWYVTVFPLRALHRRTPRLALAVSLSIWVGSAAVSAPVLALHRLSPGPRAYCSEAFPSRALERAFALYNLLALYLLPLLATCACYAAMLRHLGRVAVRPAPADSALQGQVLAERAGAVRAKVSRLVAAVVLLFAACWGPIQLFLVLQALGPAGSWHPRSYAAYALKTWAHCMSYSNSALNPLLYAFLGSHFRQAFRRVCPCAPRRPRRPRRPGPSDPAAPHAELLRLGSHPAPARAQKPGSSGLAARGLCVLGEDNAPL
D(2) dopamine receptor (Homo sapiens), sequence (P14416 whole entry, looked up): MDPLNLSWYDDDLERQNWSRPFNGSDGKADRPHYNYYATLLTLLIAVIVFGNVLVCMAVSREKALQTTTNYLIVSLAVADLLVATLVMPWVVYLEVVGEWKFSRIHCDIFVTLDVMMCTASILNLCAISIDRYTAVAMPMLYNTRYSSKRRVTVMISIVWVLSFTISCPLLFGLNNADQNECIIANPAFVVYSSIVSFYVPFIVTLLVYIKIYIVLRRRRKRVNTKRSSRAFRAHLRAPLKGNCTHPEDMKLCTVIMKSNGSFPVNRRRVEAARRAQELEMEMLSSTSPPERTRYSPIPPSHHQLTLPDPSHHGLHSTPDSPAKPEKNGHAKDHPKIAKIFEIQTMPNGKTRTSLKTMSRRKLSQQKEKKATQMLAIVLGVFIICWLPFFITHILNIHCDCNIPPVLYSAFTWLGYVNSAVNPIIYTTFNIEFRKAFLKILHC
5-hydroxytryptamine receptor 2A (Homo sapiens), sequence (P28223 whole entry, looked up): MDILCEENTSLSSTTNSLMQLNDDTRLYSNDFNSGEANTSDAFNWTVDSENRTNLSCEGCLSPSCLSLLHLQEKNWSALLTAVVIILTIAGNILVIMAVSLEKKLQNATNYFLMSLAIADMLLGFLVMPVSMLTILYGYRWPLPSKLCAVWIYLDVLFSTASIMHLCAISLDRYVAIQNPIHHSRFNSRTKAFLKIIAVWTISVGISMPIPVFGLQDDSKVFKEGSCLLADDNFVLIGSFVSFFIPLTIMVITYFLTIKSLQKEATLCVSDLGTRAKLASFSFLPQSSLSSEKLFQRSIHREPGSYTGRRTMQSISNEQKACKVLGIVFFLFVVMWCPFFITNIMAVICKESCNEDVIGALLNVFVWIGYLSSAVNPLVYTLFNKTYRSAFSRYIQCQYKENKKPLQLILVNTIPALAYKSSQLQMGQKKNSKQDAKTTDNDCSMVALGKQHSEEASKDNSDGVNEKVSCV

For `c1ccc2c(c1)-c1ccc3ccc4cccc5cc-2c1c3c45`, the Potency was 13.3 µM (active) in [1], 6.74 µM (active) in test [2] and 10.7 µM (active) in test [9]. Also, the Potency entry in [3], in test [4], in test [5], in test [6], in [7] and in [8] was “inactive” each time. For the same compound, the Potency entry in test [10], in [11], in test [12], in [13] and in test [14] was “inactive” throughout.
For the compound `CCC/C=C(\C=O)CC`, the Potency result in [1], in [2], in [3], in test [4], in test [5] and in test [6] was “inactive” each time. The Potency result in test [7], in test [8], in [9], in test [10], in [11] and in test [15] was “inactive” each time. In addition, the Potency entry in test [16], in test [12], in test [17], in [13] and in test [14] was “inactive” in each case.
For `C/C=C(\C)C(C)=O`, the Potency entry in test [1], in test [2], in [3], in test [4], in test [5] and in test [6] was “inactive” each time. Moreover, the Potency entry in [7], in test [8], in test [9], in test [10], in test [11] and in test [15] was “inactive” throughout. Besides, the Potency result in [16], in test [12], in test [17], in test [13] and in test [14] was “inactive” in each case.
In the case of `Cc1nc(Nc2ncc(C(=O)Nc3c(C)cccc3Cl)s2)cc(N2CCN(CCO)CC2)n1`, the Potency result in test [1], in test [2], in test [3], in test [4], in test [18] and in test [6] was “inactive” in each case. Further, the Potency result in test [19], in test [8], in [9], in test [10], in test [11] and in [16] was “inactive” each time. In addition, the Potency entry in test [12], in test [17] and in test [14] was “inactive” throughout. Further, the Potency in test [15] is 0.841 µM (active).
Take `CC(Cc1ccc(O)c(O)c1)C(C)Cc1ccc(O)c(O)c1` (stereo not given): the Potency in test [1] is 68.6 µM (active). For the same compound, the Potency entry in [2], in test [3], in [4], in [18], in [5] and in test [7] was “inactive” each time. Moreover, the Potency result in [11], in [13] and in test [14] was “inactive” in each case.
With `CNCC[C@@H](Oc1ccccc1C)c1ccccc1`, the Potency entry in test [1], in test [2], in [3], in test [4], in test [18] and in [5] was “inactive” each time. The Potency entry in [19], in test [9], in test [11], in test [16], in test [12] and in [13] was “inactive” each time. Further, the Potency result in test [14] was “inactive”.
Take `O=S(=O)(O)SSS(=O)(=O)O`: the Potency result in test [1], in [2], in test [3], in [4], in test [5] and in [6] was “inactive” in each case. Further, the Potency entry in test [7], in [8], in [9], in test [10], in [11] and in [15] was “inactive” throughout. Besides, the Potency entry in test [16], in [12], in test [17], in [13] and in test [14] was “inactive” throughout.
As to `CC1(C)C(=O)N(Cl)C(=O)N1Br`, the Potency result in test [1], in test [2], in test [3], in test [4], in test [5] and in test [6] was “inactive” each time. The Potency result in test [7], in test [8], in test [9], in test [10], in [11] and in [15] was “inactive” each time. The Potency entry in test [16], in test [12], in test [17] and in test [14] was “inactive” in each case.
